Outcome and AC50 data for 5 molecules are collected here from PubChem BioAssay (EPA / NIEHS).

“And” between values parts separate entries of the source, which are not always exact repeats. Equal values may be shown once. Records with an inconclusive call do not appear. The source made the active and inactive calls. The calls were made as follows, unless noted: active = hit-call score of the fitted dose curve at least 0.9, where 1 is the maximum; inactive = score below 0.9.

Read-out in assay [1]: Monokine induced gamma interferon (MIG), CXCL9 (gene 4283)
Put plainly: BSK_3C_MIG: BioMAP Diversity Plus: 3C Assay for Monokine induced gamma interferon (MIG) Biomarker Activity (AID 2283021). The settings on record: primary human endothelial cells (HUVEC); actives raise or lower the signal. The essentials:
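HUVEC, 3C system; 24 h chemical exposure; MIG by ELISA; bidirectional fit vs DMSO baseline.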

The nature of assay [2]: BSK_3C_SRB: Viability Assessment in the BioMAP Diversity Plus: 3C Assay (AID 2283023).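 Also: fitted both ways against DMSO so a hit may be signal rise or drop.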 The settings on record: primary human endothelial cells (HUVEC). The essentials:
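Human umbilical vein endothelial cells in the 3C system, treated 24 h. Total protein measured by 0.1% sulforhodamine B staining after 10% TCA fixation, read at 560 nm; bidirectional fit versus DMSO.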

Read-out in assay [3]: Matrix Metallopeptidase 1 (MMP1), MMP1 (gene 4312)
Kind of assay: BSK_BE3C_MMP1: BioMAP Diversity Plus: BE3C Assay for Matrix Metallopeptidase 1 (MMP1) Biomarker Activity (AID 2283024). The settings on record: primary human bronchial epithelial cells; actives raise or lower the signal. The essentials: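 ELISA read-out of MMP1 in human lung bronchial epithelial primary cultures, 24 h post-dose; bidirectional curve fit vs DMSO baseline, gain or loss of signal scored.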

A short description of assay [4]: BSK_3C_Vis: BioMAP Diversity Plus: 3C Assay for Morphology Visualization (AID 2283025).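 Also: fitted both ways so gain or loss versus DMSO counts.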 The settings on record: primary human endothelial cells (HUVEC). The essentials:
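HUVEC, 3C system; light microscopy of morphology at 24 h post-dose. Bidirectional fit vs DMSO baseline. Secondary readout, background-control function.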

Read-out in assay [5]: Pselectin, SELP (gene 6403)
Put plainly: BSK_4H_Pselectin: BioMAP Diversity Plus: 4H Assay for Pselectin Biomarker Activity (AID 2283026). Particulars: primary human endothelial cells (HUVEC); actives raise or lower the signal. The essentials: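 HUVEC, 24 h chemical exposure; P-selectin read by ELISA. Bidirectional curve fit vs DMSO baseline; gain or loss of signal scored.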

The nature of assay [6]: BSK_4H_SRB: Viability Assessment in the BioMAP Diversity Plus: 4H Assay (AID 2283027).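 Also: cells exposed to compound for 24 h before staining.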 Particulars: primary human endothelial cells (HUVEC). A digest of the protocol:
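Cytotoxicity readout: sulforhodamine B (0.1%) staining of total protein after 10% TCA fixation, measured at 560 nm in human umbilical vein endothelium at 24 h. DMSO set the baseline; fitting was bidirectional.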

Assay [7] can be described thus: BSK_BE3C_SRB: Viability Assessment in the BioMAP Diversity Plus: BE3C Assay (AID 2283028). The settings on record: primary human bronchial epithelial cells. The essentials:
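Human bronchial epithelial primary cells in confluent culture, 24 h after chemical dosing; total protein by 0.1% SRB staining after 10% TCA fixation, read at 560 nm. Bidirectional fitting versus DMSO baseline.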

Read-out in assay [8]: Thrombomodulin, THBD (gene 7056)
Put plainly: BSK_3C_Thrombomodulin: BioMAP Diversity Plus: 3C Assay for Thrombomodulin Biomarker Activity (AID 2283029). Particulars: primary human endothelial cells (HUVEC); actives raise or lower the signal. A digest of the protocol:
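HUVEC, 3C conditions; compound 24 h; thrombomodulin by ELISA; bidirectional curve fit vs DMSO baseline; parallel SRB total-protein staining for cytotoxicity.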

Read-out in assay [9]: Urokinase-type plasminogen activator receptor (uPAR), PLAUR (gene 5329)
Put plainly: BSK_4H_uPAR: BioMAP Diversity Plus: 4H Assay for Urokinase-type plasminogen activator receptor (uPAR) Biomarker Activity (AID 2283030). The settings on record: primary human endothelial cells (HUVEC); actives raise or lower the signal. A digest of the protocol:
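Human umbilical vein endothelial cells in the 4H system, 24 h after chemical dosing. Cell-surface uPAR measured by ELISA, fitted in both directions versus DMSO; cytotoxicity checked by SRB total protein in parallel cultures.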

Read-out in assay [10]: Vascular endothelial growth factor receptor 2 (Homo sapiens) (UniProt P35968)
Kind of assay: BSK_4H_VEGFRII: BioMAP Diversity Plus: 4H Assay for Vascular endothelial growth factor receptor 2 (VEGFR2) Biomarker Activity (AID 2283031). The settings on record: primary human endothelial cells (HUVEC); actives raise or lower the signal. A digest of the protocol: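 Primary human umbilical vein endothelial cells (4H system), 24 h exposure; cell-surface VEGFR2 measured by ELISA. Bidirectional fitting versus DMSO; cytotoxicity checked in parallel by SRB total-protein staining.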

Read-out in assay [11]: Human Leukocyte Antigen - DR isotype (HLADR), HLA-DRA (gene 3122)
Kind of assay: BSK_BE3C_HLADR: BioMAP Diversity Plus: BE3C Assay for Human Leukocyte Antigen - DR isotype (HLADR) Biomarker Activity (AID 2283032). The settings on record: primary human bronchial epithelial cells; actives raise or lower the signal. A digest of the protocol: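 Primary human bronchial epithelial cells (BE3C); 24 h chemical exposure; HLA-DR by ELISA; bidirectional curve fit vs DMSO baseline.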

Read-out in assay [12]: Vascular cell adhesion molecule 1 (VCAM1), VCAM1 (gene 7412)
Kind of assay: BSK_4H_VCAM1: BioMAP Diversity Plus: 4H Assay for Vascular cell adhesion molecule 1 (VCAM1) Biomarker Activity (AID 2283033).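 Also: cell-surface VCAM-1 protein measured by ELISA.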 The settings on record: primary human endothelial cells (HUVEC); actives raise or lower the signal. A digest of the protocol:
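HUVEC, 24 h post-dose; VCAM-1 by ELISA. Bidirectional curve fit vs DMSO baseline. Parallel SRB total-protein stain (0.1% SRB after 10% TCA fixation, 560 nm) for cytotoxicity.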

Read-out in assay [13]: Interferon-gamma inducible Protein 10 (IP10), CXCL10 (gene 3627)
Put plainly: BSK_BE3C_IP10: BioMAP Diversity Plus: BE3C Assay for Interferon-gamma inducible Protein 10 (IP10) Biomarker Activity (AID 2283034). Particulars: primary human bronchial epithelial cells; actives raise or lower the signal. The essentials:
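ELISA readout of IP-10 in BE3C system: primary human bronchial epithelial cells, 24 h post-dosing; bidirectional curve fit vs DMSO baseline.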

Read-out in assay [14]: Monokine induced gamma interferon (MIG), CXCL9 (gene 4283)
Put plainly: BSK_BE3C_MIG: BioMAP Diversity Plus: BE3C Assay for Monokine induced gamma interferon (MIG) Biomarker Activity (AID 2283035).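 Also: MIG protein measured by ELISA in BE3C cultures after 24 h of dosing.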 The settings on record: primary human bronchial epithelial cells; actives raise or lower the signal. The essentials:
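hu bronchial epithelial 1° cells, 24 h cpd; MIG by ELISA; bidirectional fit, DMSO = baseline.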

Read-out in assay [15]: Transforming growth factor beta 1 (TGFb1), TGFB1 (gene 7040)
Kind of assay: BSK_BE3C_TGFb1: BioMAP Diversity Plus: BE3C Assay for Transforming growth factor beta 1 (TGFb1) Biomarker Activity (AID 2283036;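 also: TGF-b1 protein level measured by ELISA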). Particulars: primary human bronchial epithelial cells; actives raise or lower the signal. The essentials: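 Read-out: ELISA for TGF-b1 in primary human bronchial epithelial cultures, 24 h post-dose. Bidirectional curve fitting vs DMSO control; gain or loss of signal both scored.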

Read-out in assay [16]: Plasminogen activator inhibitor-1 (PAI1), SERPINE1 (gene 5054)
Kind of assay: BSK_BE3C_PAI1: BioMAP Diversity Plus: BE3C Assay for Plasminogen activator inhibitor-1 (PAI1) Biomarker Activity (AID 2283037). The settings on record: primary human bronchial epithelial cells; actives raise or lower the signal. A digest of the protocol:
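ELISA read-out of PAI-1 from human bronchial epithelial primary cells, 24 h post-dosing; bidirectional curve fit vs DMSO baseline, gain or loss of signal scored.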

Read-out in assay [17]: urokinase plasminogen activator (uPA), PLAU (gene 5328)
Put plainly: BSK_BE3C_uPA: BioMAP Diversity Plus: BE3C Assay for urokinase plasminogen activator (uPA) Biomarker Activity (AID 2283038).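 Also: uPA protein level quantified by ELISA in cell cultures; uPA read one day after compound addition.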 The settings on record: primary human bronchial epithelial cells; actives raise or lower the signal. A digest of the protocol:
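Primary human bronchial epithelial cells, uPA measured by ELISA 24 h after dosing. Bidirectional change relative to DMSO; cytotoxicity checked in parallel cultures by sulforhodamine B total-protein staining.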

Read-out in assay [18]: Urokinase-type plasminogen activator receptor (uPAR), PLAUR (gene 5329)
Kind of assay: BSK_BE3C_uPAR: BioMAP Diversity Plus: BE3C Assay for Urokinase-type plasminogen activator receptor (uPAR) Biomarker Activity (AID 2283039).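 Also: cells exposed to compound for one day before measurement.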 Particulars: primary human bronchial epithelial cells; actives raise or lower the signal. The essentials:
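ELISA readout of uPAR on human lung primary bronchial epithelial cells, 24 h post-dosing. Bidirectional curve fit relative to DMSO vehicle baseline; gain or loss of signal both scored.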

Read-out in assay [19]: Interleukin-6 (IL6), IL6 (gene 3569)
Put plainly: BSK_CASM3C_IL6: BioMAP Diversity Plus: CASM3C Assay for Interleukin-6 (IL6) Biomarker Activity for (AID 2283040). Particulars: primary human coronary artery smooth muscle cells; actives raise or lower the signal.

Assay [20] has as its target human Vitamin D Receptor (VDR), VDR (gene 7421) (UniProt P11473). Kind of assay: ATG_VDR_TRANS: Attagene TRANS-FACTORIAL HepG2 Assay for human Vitamin D Receptor (VDR) (AID 2283022; active = hit-call score of the fitted dose curve at least 0.9, where 1 is the maximum). The essentials: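 HepG2 cells were transiently transfected with GAL4-UAS reporter units and a chimeric VDR-Gal4 construct, then dosed for 24 hours. Reporter mRNA was quantified by RT-PCR, fluorescent labeling, HpaI digestion and capillary electrophoresis; gain of signal analysed vs DMSO.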

human Vitamin D Receptor (VDR), VDR (gene 7421), sequence (P11473 whole entry, looked up, the tested form may be a part): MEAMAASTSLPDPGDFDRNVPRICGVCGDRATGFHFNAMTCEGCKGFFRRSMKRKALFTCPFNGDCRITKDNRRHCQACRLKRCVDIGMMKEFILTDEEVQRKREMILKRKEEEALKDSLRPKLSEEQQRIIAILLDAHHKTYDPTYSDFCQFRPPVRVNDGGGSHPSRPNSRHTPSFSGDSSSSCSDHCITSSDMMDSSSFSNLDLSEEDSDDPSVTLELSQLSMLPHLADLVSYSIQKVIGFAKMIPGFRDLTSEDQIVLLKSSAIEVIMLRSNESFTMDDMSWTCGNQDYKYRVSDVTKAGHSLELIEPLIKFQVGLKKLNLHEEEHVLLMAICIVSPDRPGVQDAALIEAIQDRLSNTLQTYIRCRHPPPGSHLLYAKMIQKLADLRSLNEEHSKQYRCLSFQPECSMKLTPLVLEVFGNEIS

Take `CCc1c(C)cc(N)c(CC)c1N`: the result in assay [1], in assay [2], in [3], in assay [4], in [5] and in assay [6] was inactive. Also, the result in [7], in [8], in assay [9], in [10], in assay [11] and in [12] was inactive. Also, the result in assay [13], in [14], in assay [15], in [16], in assay [17] and in assay [18] was inactive. The result in assay [19] was inactive.

With `C[C@H]1C[C@@H]2[C@H]([C@@H](O)C[C@@]3(C)[C@H]2CC[C@]3(O)C(=O)CO)[C@@]2(C)C=CC(=O)C=C12`, the result in assay [1], in assay [2], in [3], in assay [5], in assay [6] and in [7] was inactive. Moreover, the outcome in assay [8], in [9], in assay [10], in assay [11], in [12] and in assay [13] was inactive. The result in assay [14], in assay [16], in [17] and in [18] was inactive. In [19], the AC50 (commonly the midpoint of the concentration-response curve, whichever way the signal moves) was 352 nM (active) and 321 nM (active).

With `CCN(CC)c1ccc2c(-c3ccccc3C(=O)O)c3ccc(=[N+](CC)CC)cc-3oc2c1`, in assay [20], the molecule was called inactive.

Regarding `C[C@H]1C[C@H]2[C@@H]3CCC4=CC(=O)C=C[C@]4(C)[C@@]3(F)[C@@H](O)C[C@]2(C)[C@@]1(O)C(=O)COP(=O)(O)O`, in assay [20], the result was inactive.

Take `CCc1ccc(C=O)cc1`: the call in assay [20] was inactive.
